SKKanGAS inh – S. pyogenes SKKanGAS growth inhibitors in kanamycin, primary screen, streptokinase expression inhibitor project, SKKanGAS strain, BacTiter-Glo luminescence | 6 h | inhibition, % at 7.5 µM | hit rate 1.3% among 300,000;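 active = mean replicate score, as percent of positive control median, at least 50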;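 also: strain carries kanamycin resistance gene driven by streptokinase promoter and grows in 40 µg/ml kanamycin; loss of luminescence reflects streptokinase promoter inhibition or plain growth inhibition; 0% = median of DMSO wells and 100% = positive control at its reference dose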
tim23-1 inh – growth inhibitors of tim23-1 mutant yeast, primary screen, luminescence, uHTS; hit rate 1.3% among 330,000; inhibition, % at 20 µM; S. cerevisiae tim23-1 growth, BacTiter-Glo luminescence, 24 h; AID 463212, 2010;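 active = growth inhibition of the mutant yeast at or above 50%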;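 also: temperature-sensitive mutant grown at 25 °C; plate controls were DMSO-treated mutant yeast for no effect and medium wells lacking yeast for full effect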
PfHsp90 set2 – growth inhibition of PfHsp90-expressing yeast, primary screen, antimalarial PfHsp90 inhibitor project, S. cerevisiae, BacTiter-Glo luminescence, single point, set 2 | hit rate 0.32% among 310,000 | BacTiter-Glo ATP, 48 h; yeast lacking PDR1 and PDR3 efflux regulators | inhibition, % at 9.4 µM;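 active = every replicate shows inhibition above about 80%, whatever the replicate mean, limit read from the data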;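 also: 0% = DMSO neutral controls and 100% = 20 µM radicicol positive controls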
TIM10 inh – growth inhibitors of isogenic TIM10 control yeast, primary screen, counter-screen for tim10-1 yeast inhibitor project, luminescence, uHTS | S. cerevisiae TIM10 strain growth, BacTiter-Glo luminescence, 24 h | inhibition, % at 10 µM | hit rate 1.4% among 330,000;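 active = inhibition of 40% or more at the single tested concentration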;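 also: wild-type TIM10 isogenic control strain grown at permissive 25 °C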
tim10-1 inh – growth inhibitors of tim10-1 mutant yeast, primary screen, luminescence, uHTS; S. cerevisiae tim10-1 ts strain growth, BacTiter-Glo, 24 h; inhibition, % at 20 µM; hit rate 2.2% among 330,000; AID 463190, 2010;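 active = inhibition of at least 40%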;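 also: mutant grown at 25 °C; 0% = DMSO wells with yeast and 100% = wells holding no yeast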
EBI2 antag – EBI2 receptor antagonists, beta-arrestin recruitment, primary screen, cell-based, luminescence, 7a,25-OHC stimulation, uHTS | hit rate 0.81% among 360,000 | 7a,25-OHC stimulated | G-protein coupled receptor 183 (Homo sapiens), P32249 | inhibition, % at 5 µM; in the data active = inhibition above about 38%;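 also: enzyme fragment complementation signal reports receptor beta-arrestin coupling in cells; 0% = agonist plus DMSO wells and 100% = wells without agonist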
Target sequence (P32249 whole entry, looked up, the tested form may be a part): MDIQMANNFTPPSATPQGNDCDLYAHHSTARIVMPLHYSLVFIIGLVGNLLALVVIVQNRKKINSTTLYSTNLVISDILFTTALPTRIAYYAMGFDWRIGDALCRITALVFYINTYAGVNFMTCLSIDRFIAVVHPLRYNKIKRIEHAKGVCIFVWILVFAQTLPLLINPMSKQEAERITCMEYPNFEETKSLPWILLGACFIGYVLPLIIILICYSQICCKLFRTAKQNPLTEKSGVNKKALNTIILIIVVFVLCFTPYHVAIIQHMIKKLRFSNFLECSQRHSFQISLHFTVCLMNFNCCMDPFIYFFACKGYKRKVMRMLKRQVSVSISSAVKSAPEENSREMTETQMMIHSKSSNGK
* hit, by the source's call; . = no result shown; + = active, no number. A selection: hits, their analogues and other compounds. The true share with any hit is near 4.7%.

SMILES	SKKanGAS inh	tim23-1 inh	PfHsp90 set2	TIM10 inh	tim10-1 inh	EBI2 antag
COc1cc(OC)c(C#N)c(S(=O)(=O)Cc2ccccc2)c1	-0.7	15.3	2.5	-0.2	17.5	-1.4
Cc1ccccc1Cn1nnc2c1C(=O)c1ccccc1C2=O	29.8	2.1	-17.6	17.6	25.1	-7.1
Cc1ccc(-c2cc(-c3ccccc3)no2)c(O)c1	5.2	.	-6.7	.	.	1.3
Cc1nnsc1S(=O)c1ccc(Cl)cc1 (stereo not drawn)	1.9	-5.9	10.3	15.4	0.3	13.5
O=C(COC(=O)Cc1cn2ccsc2n1)Nc1nc2ccccc2s1	80.0*	21.1	-3.3	5.9	20.4	-1.2
Cc1ccc(NC2=C(NC(=O)c3ccccc3)C(=O)c3ccccc3C2=O)cc1Cl	73.7*	40.8	-8.1	21.9	29.4	12.2
CC(C)C(Sc1nc(-c2ccccc2)cc(-c2ccccc2)c1C#N)C(=O)O (stereo not drawn)	53.3*	18.8	-9.0	24.3	17.7	-13.5
COc1cccc(OC)c1C(=O)Nc1cc(C)nn1-c1nc2ccccc2[nH]1	51.5*	33.7	4.4	18.6	17.0	-17.9
COc1ccc(C(=O)NNC(=S)NC(=O)c2cc(-c3ccccc3)nc3ccccc23)cc1	106.7*	34.8	-11.6	38.4	36.3	8.4
C/C(=N/Nc1cc(-c2ccccc2)nc(-c2ccccc2)n1)c1ccc(O)cc1	99.2*	40.0	4.4	25.1	-0.5	60.1*
CC(NC(=O)c1cc2sccc2n1C)c1ccc2c(c1)OCCO2 (stereo not drawn)	-0.5	33.0	-11.3	26.9	26.2	-10.0
O=C(Nc1nc(-c2ccccn2)cs1)c1cc2ccccc2o1	103.9*	19.9	104.9*	21.3	12.6	-4.9
COc1ccc(-c2nnc3n(CCc4ccccc4)c(=O)c4ccccc4n23)c(OC)c1	6.8	-2.1	107.2*	25.7	18.5	8.8
CCn1cc(CNC(=O)c2cccc([N+](=O)[O-])c2)c(C)n1	-6.7	5.7	-1.3	-18.6	14.8	-8.4
COC(=O)CN(C#N)c1nc(NCc2ccccc2)nc(OC)n1	1.6	5.4	10.3	-24.4	-1.7	-1.1
c1ccc(-c2nnc(-c3c[nH]c4ccccc34)nc2-c2ccccc2)cc1	64.9*	29.1	-48.0	17.7	24.5	30.5
COc1ccc(C)cc1NC(=O)CN1C(=O)COc2ccc(S(=O)(=O)N3CCOCC3)cc21	7.3	11.3	12.5	1.1	19.1	-7.4
CCN(CC)c1ccc(/C=N/Nc2nc3ccccc3[nH]2)cc1	95.5*	.	.	.	.	40.5
CC(C)(C)SCCNC(=O)CN(c1ccc(F)cc1)S(=O)(=O)c1ccccc1	-17.1	13.9	8.2	8.3	27.3	6.2
COc1ccc(C(=O)NNC(=S)NC(=O)C(C)(C)C)cc1	68.4*	-42.9	-9.1	-20.0	-12.8	4.8
C=C(C)COc1ccc(-c2[nH]ncc2-c2ccccc2)c(O)c1	17.6	22.2	54.8	21.3	33.3	19.2
O=C(NC1CC2CCCC(C1)N2Cc1cccs1)c1ccc([N+](=O)[O-])cc1 (stereo not drawn)	1.3	-0.4	.	-22.8	-19.0	.
Cc1ccc(OCc2cc(C(=O)N3CCC(Oc4cccnc4)CC3)no2)cc1C	-14.9	27.7	14.1	29.9	35.7	-1.3
CC(C)COCc1ccc(O)c2ncccc12	82.7*	16.0	0.8	12.7	3.4	44.4*
CC(=O)Nc1ccc(S(=O)(=O)N2CCCC2C(=O)Nc2ccc3c(c2)OCCO3)cc1 (stereo not drawn)	-0.6	8.4	-0.5	-1.6	-13.3	-11.2
SMILES	SKKanGAS inh	tim23-1 inh	PfHsp90 set2	TIM10 inh	tim10-1 inh	EBI2 antag
CC1(C)[C@@H](O)CC[C@]2(C)C3C(O)C=C4[C@H]5C[C@@](C)(CO)CC[C@]5(C)CC[C@]4(C)[C@]3(C)CC[C@@H]12 (stereo partly drawn)	98.6*	41.2	-1.6	-3.2	26.4	0.2
CCOC(=O)c1ccc(NC(=O)c2nc[nH]c2C(=O)NCCCCCNC(=O)OC(C)(C)C)cc1	64.2*	21.6	-33.6	15.1	25.0	-25.9
CC(C)(C)c1ccc(C(=O)N/N=C/c2ccccn2)cc1	63.4*	24.0	-9.1	15.3	-42.2	-26.0
O=C(NC(NC(=S)Nc1c(Cl)cccc1Cl)C(Cl)(Cl)Cl)OCc1ccccc1 (stereo not drawn)	76.8*	-18.6	12.0	-15.7	-7.4	9.0
O=C(N/N=C(\c1ccccc1)c1ccccn1)c1ccccc1Cl	65.6*	35.4	.	-0.3	29.1	-0.6
O=C(NC(=S)N1CCN(c2nc(-c3ccccc3)cs2)CC1)c1cncc(Br)c1	76.9*	13.7	-48.8	22.3	16.7	13.6
CC(/C=N/Nc1nc(C)cc(=O)[nH]1)=C\c1ccccc1	-5.2	12.7	.	16.6	28.8	19.1
O=C(Nc1ccc([N+](=O)[O-])cc1)Nc1nc(-c2ccc(Cl)s2)cs1	79.3*	.	1.1	.	.	16.6
Cc1ccc(OCCn2c(=S)[nH]c3ccccc32)c(C(C)C)c1	101.4*	39.0	19.2	37.9	13.9	36.0
O=C(NC1CCN(Cc2ccccc2)CC1)c1ccccc1	-0.2	-0.5	30.4	1.6	-7.2	-1.3
CCN(CC)S(=O)(=O)c1cccc(C(=O)NCC(c2ccccc2)N(C)C)c1 (stereo not drawn)	-2.8	42.8	106.7*	14.4	-8.4	7.6
O=c1cc(N2CCCCC2)c(-c2ccccc2)nn1Cc1c(Cl)cccc1Cl	107.1*	23.5	-60.1	11.1	19.3	30.9
O=C(Nc1ccccc1)C(=O)Nc1ccc2c(c1)N(C(=O)C1CC1)CCC2	54.5*	30.1	.	13.2	21.7	-29.3
CNc1nc(N)c([N+](=O)[O-])c(N2CCCCCC2)n1	4.2	18.9	-3.6	6.8	26.9	1.1
O=C(NCc1cccc(Cl)c1)NC(=O)c1csc([N+](=O)[O-])c1	6.8	3.5	6.9	8.8	-8.6	-9.1
O=C(OCc1csc(-c2ccccc2)n1)c1ccccc1O	49.9*	6.8	-9.8	5.0	-10.6	4.7
Nc1nc(CN2CCN(c3ccccc3F)CC2)nc(N2CCCc3ccccc32)n1	.	20.2	9.8	31.8	37.6	-11.8
C=C1C(=O)OC2CC1C(OC(C)=O)CC(C)=CCCC(C)=CCCC2(C)O (stereo not drawn)	.	.	.	.	.	51.0*
COCCCN1C(=O)c2ccc(C(=O)NCCc3ccccc3)cc2C1=O	5.3	6.1	1.4	-5.9	-8.1	3.4
COCCN(C(=O)C1=COCCO1)c1c(N)n(Cc2ccccc2)c(=O)[nH]c1=O	-1.0	8.1	-10.4	4.7	1.2	-16.6
CC(C)Cc1nc(N2CCCCC2)c(C#N)c2c1CCC2	51.3*	-10.3	3.6	12.7	4.3	4.8
CCN(CC)c1ccc(/C=N/NC(=O)CCC(=O)NCc2ccccc2)c(O)c1	55.8*	-6.5	5.4	-27.9	13.4	-1.2
CCOc1ccc(C(=O)C(C)OC(=O)CN2C(=O)NC(C)(C)C2=O)cc1 (stereo not drawn)	-4.3	18.6	-3.2	-5.3	1.6	-7.8
CCNC(=O)C1CCCN(C(=O)c2cccc(OC(F)(F)F)c2)CC1 (stereo not drawn)	.	.	.	.	.	-0.5
Cc1ccc(Cl)cc1NC(=S)N/N=C/c1cccc2ccccc12	80.1*	20.9	-7.1	1.2	23.5	-6.5
